Inconclusive results are not listed. The source made the active and inactive calls. The call rests on the fitted dose curve; in most records, active means well fitted cell-killing curve with a large enough effect; inconclusive means small, poorly fitted or top-dose-only effect; inactive means no such curve, though single readings can be large or run the other way.
Potency means the concentration at half of the fitted maximal effect.

This assay can be described thus: qHTS of pediatric cancer cell lines to identify multiple opportunities for drug repurposing: Confirmatory screen for SK-N-MC cells (AID 1347111).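 Further: cells exposed to compound for 48 h before the readout; nearly all actives have a fitted effect of over 70% in size.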 The note with it: SK-N-MC cell viability; series mostly up to 45.9 µM. From the text: Drug repurposing or repositioning has been offered as a strategy for drug development in oncology programs. This approach has special potential for childhood cancers and other rare or orphan diseases, where the expected return on new drug development has been a disincentive to pharmaceuticals.
In this project we exploit the poly-pharmacology of drugs to discover new indications via phenotypic screening of a panel of 19 well-characterized cell lines derived from solid tumors seen in children and adolescents. The goal is to identify approved drugs with previously unrecognized anticancer properties that has the potential to reveal new mechanisms and biological processes involved in carcinogenesis or drug resistance. We employed a titration-based paradigm (quantitative high-throughput screening or qHTS), where all compounds were tested at multiple concentrations for their effect on cell viability. Concentration-response curves (CRCs) were derived directly from the primary screen, and both potency and efficacy values were used to identify compounds with robust bioactivity profiles. We screened the NIH Chemical Genomics Center (NCGC) Pharmaceutical Collection (NPC) and Mechanism Interrogation Plate (MIPE) small molecule collections of approved and investigational compounds against these cell lines; and measured metabolically active cells after 48 hours of compound treatment as a proxy for cell viability.
Assay Submitter: Nathalia J. Martinez, National Center for Advancing Translational Sciences, National Institutes of Health, Rockville, MD, USA; email: natalia.martinez@nih.gov
[1] Shen, M et al. Quantitative high-throughput phenotypic screening of pediatric cancer cell lines identifies multiple opportunities for drug repurposing. Oncotarget 2017 Dec 19;9(4):4758-4772. PMID 29435139.
The cells were obtained from University of North Carolina (UNC), Pediatric Preclinical Testing Program (PPT), and Coriell Institute (CI).
qHTS cell viability assay:
Cells were assayed in growth media at a density of 500-1,000 cells/well. Five microliters of cells were dispensed into 1,536-well, white, solid-bottom, TC-treated plates (Greiner Bio One) using a multidrop dispenser and incubated at 37 degrees C, 5% CO2, under a humidified atmosphere for 5 hours. Twenty-three nanoliters of compounds and controls (neutral control DMSO or positive control bortezomib at final concentration of 2.3 µM) were subsequently transferred by Kalypsys pintool. For primary screens, the MIPE collection was tested at 11-point dilutions (final concentrations range from 0.78 nM to 46 µM) and the NPC collection at 8-point dilutions (final concentrations range from 0.59nM to 46 µM). Compounds tested in follow-up screens were assayed at 11-point dilutions. Cells were incubated for 48 hours, followed by addition of 3 uL of CellTiter-Glo (Promega). After a 15 min incubation at room temperature, samples were analyzed for luminescence intensity using a ViewLux High-throughput CCD imager equipped with clear filters.
On the technique in general: Quantitative high-throughput screening tests each substance at several concentrations.
For `O=C(c1ccc(OCCN2CCCCC2)cc1)c1c(-c2ccc(O)cc2)sc2cc(O)ccc12`, the Potency was 16.5 µM (active). As for `CC(C)Cc1ccc(C(C)C(=O)O)cc1` (stereo unspecified), the Potency was 3.69 µM (active). The same measure for `Clc1ccc2nsnc2c1NC1=NCCN1`: “inactive”. The same measure for `NC(=O)NO`: “inactive”. The result for `CCCCc1oc2ccccc2c1C(=O)c1cc(I)c(OCCN(CC)CC)c(I)c1` reads 22.4 µM (active); that for `O=C(Nc1ccc([N+](=O)[O-])cc1Cl)c1cc(Cl)ccc1O`, 4.07 µM (active); that for `O=C1c2c(O)ccc(O)c2C(=O)c2c(NCCNCCO)ccc(NCCNCCO)c21`, 0.208 µM (active). On to `CN(Cc1cnc2nc(N)nc(N)c2n1)c1ccc(C(=O)N[C@@H](CCC(=O)O)C(=O)O)cc1`, for which the Potency is 0.0369 µM (active). Take `CC[C@@]1(O)C(=O)OCc2c1cc1n(c2=O)Cc2cc3c(CN(C)C)c(O)ccc3nc2-1`: the Potency was 0.0465 µM (active). For the compound `CN1CCN(CCCN2c3ccccc3Sc3ccc(Cl)cc32)CC1`, the Potency was 3.69 µM (active). For `NC12CC3CC(CC(C3)C1)C2`, the Potency entry is “inactive”. Regarding `CC(CCc1ccc(O)cc1)NCCc1ccc(O)c(O)c1` (stereo unspecified), the Potency is 9.27 µM (active). The same measure for `COC(=O)Nc1nc2ccc(C(=O)c3cccs3)cc2[nH]1`: 0.147 µM (active); for `CC(C)NCC(O)c1ccc(O)c(O)c1` (stereo unspecified): 2.33 µM (active); for `COc1cc2c(c(OC)c1OC)-c1ccc(OC)c(=O)cc1[C@@H](NC(C)=O)CC2`: 0.0398 µM (active). Take `CC(COc1ccccc1)N(CCCl)Cc1ccccc1` (stereo unspecified): the Potency was 10.4 µM (active).
